Reference: publication PMC4336329 (PLoS ONE, 2015)
Among all 310,000 compounds or so, about 14,000 (4.5%) showed an effect of 50% or more. Effects have a minus sign here. What follows is part of a selection rich in strong results, with near analogues and random picks from the rest.

Each compound was assayed against human ether-à-go-go-related gene (hERG) potassium channel (human, UniProt Q12809) (assay: primary screen, population patch clamp on CHO cells stably expressing hERG; higher = less effect of the substance).
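Also: peak tail current of the secondary pulse compared with the same well before compound.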

Sequence of human ether-à-go-go-related gene (hERG) potassium channel (Q12809 whole entry, looked up): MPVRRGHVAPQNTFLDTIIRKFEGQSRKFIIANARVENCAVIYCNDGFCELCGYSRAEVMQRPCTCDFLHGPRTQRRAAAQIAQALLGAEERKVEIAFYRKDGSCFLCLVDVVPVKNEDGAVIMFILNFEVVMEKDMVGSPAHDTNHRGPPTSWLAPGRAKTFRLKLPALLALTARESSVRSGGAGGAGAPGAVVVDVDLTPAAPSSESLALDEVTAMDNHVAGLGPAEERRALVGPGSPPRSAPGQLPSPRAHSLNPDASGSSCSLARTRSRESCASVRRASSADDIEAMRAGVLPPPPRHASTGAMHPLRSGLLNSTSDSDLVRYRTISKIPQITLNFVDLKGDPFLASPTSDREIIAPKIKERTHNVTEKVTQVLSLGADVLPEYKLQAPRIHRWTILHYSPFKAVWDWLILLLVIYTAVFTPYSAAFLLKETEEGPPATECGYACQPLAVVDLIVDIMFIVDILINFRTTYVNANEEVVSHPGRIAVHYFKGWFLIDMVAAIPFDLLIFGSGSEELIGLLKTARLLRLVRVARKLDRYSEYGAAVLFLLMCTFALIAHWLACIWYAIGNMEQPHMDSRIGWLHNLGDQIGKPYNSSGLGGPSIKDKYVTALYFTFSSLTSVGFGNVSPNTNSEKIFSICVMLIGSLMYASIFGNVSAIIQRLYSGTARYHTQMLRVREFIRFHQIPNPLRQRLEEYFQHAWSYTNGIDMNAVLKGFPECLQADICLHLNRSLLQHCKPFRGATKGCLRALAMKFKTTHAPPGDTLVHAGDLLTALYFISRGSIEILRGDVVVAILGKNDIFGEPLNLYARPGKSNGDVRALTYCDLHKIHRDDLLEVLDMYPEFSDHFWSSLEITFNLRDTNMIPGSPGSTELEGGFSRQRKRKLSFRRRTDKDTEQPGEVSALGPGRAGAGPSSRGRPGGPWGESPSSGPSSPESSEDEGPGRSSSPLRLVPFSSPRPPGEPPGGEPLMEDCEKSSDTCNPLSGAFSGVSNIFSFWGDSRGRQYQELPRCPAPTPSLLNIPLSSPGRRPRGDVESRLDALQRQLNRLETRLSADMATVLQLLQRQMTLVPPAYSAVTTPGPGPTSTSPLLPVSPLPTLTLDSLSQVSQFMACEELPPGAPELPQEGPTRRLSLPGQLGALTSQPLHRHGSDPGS

SMILES | hERG current change (%, negative = inhibition) at 10uM
COc1ccc(-c2cc(C(=O)N3CCN(C(=O)c4ccco4)CC3)[nH]n2)cc1 | -31.6%
O=C1C2CCCCN2C(=O)N1CCCCN1CCN(c2ccc(F)cc2)CC1 (stereo not shown) | -44%
FC(F)(F)c1cccc(-c2nnc(-c3ccccc3)c(N3CCOCC3)n2)c1 | -19.7%
CCOC(=O)C1(CCc2ccccc2)CCN(Cc2ccc(NC(C)=O)cc2)CC1 | -76.6%
Nc1sc(-c2ccccc2)c(Cc2ccccc2)c1C(=O)O | -2.59%
Cc1ccc(C(=O)c2ccccc2C(=O)OCC(=O)NCCc2ccccc2)cc1 | -52.5%
Cc1ccn2cc(CSc3ccccc3N)nc2c1 | -29.1%
C=CCc1cccc2cc(C(=O)N3CCN(c4ccccn4)CC3)c(=O)oc12 | -38.9%
O=C(c1ccc(COc2ccccc2Cl)o1)N1CCN(c2ccccc2)CC1 | -24.1%
COc1ccc(CNC(=O)C(C)n2nc(C)c3c(C)n(-c4ccc(C)cc4)nc3c2=O)cc1 (stereo not shown) | -50.1%
COc1ccc(-c2n[nH]c3c2CN(C(=O)c2ccccc2)CC3)cc1 | -6.13%
CN(CCOc1ccccc1)C(=O)c1cc(S(=O)(=O)N2CCOCC2)ccc1Cl | -48.4%
CC(/C=N/NC(=O)CN1CCN(Cc2ccc(Cl)cc2)CC1)=C\c1ccco1 | -69.2%
O=C(CN1c2ccccc2S(=O)(=O)c2ccccc21)NCc1ccccc1 | 9.11%
COc1ccc(-c2nnnn2C)cc1S(=O)(=O)NCc1ccccc1 | -13.9%
O=C(NCc1cccnc1)c1cc2nc(-c3ccc4c(c3)OCO4)cc(C(F)(F)F)n2n1 | 3.07%
O=[N+]([O-])c1cc(/C=N/O)ccc1Sc1ccccc1 | 13.7%
COc1ccc(CN2CCN(Cc3ccc(CO)o3)CC2CCO)cc1C (stereo not shown) | -8.64%
CC(=O)Oc1ccc(C(=O)Nc2ccccc2C(=O)Nc2cccc(C(=O)O)c2)cc1 | 13%
Cn1c(SCC(=O)N2CCCC2)nnc1-c1cccs1 | 4.73%
CCN1CCN(S(=O)(=O)c2ccc(Cl)c(C(=O)N(C)Cc3ccccc3)c2)CC1 | -28.8%
CCOc1ccc2c(=O)c(Oc3ccccc3)c(C)oc2c1 | -6.41%
Cc1ccc(-n2nc3c(=O)n(CC(=O)NCCc4ccc(Cl)cc4)nc(C)c3c2C)cc1 | -10.2%
O=C(NC(=S)Nc1ccccc1N1CCOCC1)c1ccco1 | 9.73%
Nc1c(-c2ccccc2Cl)cnn1-c1cccc([N+](=O)[O-])c1 | -49.4%
COc1ccc(C(=O)COC(=O)CNC(=O)c2cccc(OC(F)F)c2)cc1 | -64.6%

SMILES | hERG current change (%, negative = inhibition) at 10uM
c1ccc(CSc2nnc(-c3ccco3)n2Cc2ccco2)cc1 | -34.6%
CCOC(=O)C1CCN(C(=O)CCc2c(C)nc3c(-c4ccc(F)cc4)c(C)nn3c2C)CC1 | -71.1%
O=C(CCNc1ccc(Cc2ccncc2)cc1)c1cccc([N+](=O)[O-])c1 | 11%
CC(Oc1ccc2c(-c3ccccc3)cc(=O)oc2c1)C(=O)NCCCn1ccnc1 (stereo not shown) | -52.5%
CN1CCc2c(c3ccccc3n2Cc2ccccc2)C1.Cl | -71.2%
CCOC(=O)C1=C(CN2CCN(C(=O)c3ccco3)CC2)NC(=O)NC1c1ccc(F)cc1 (stereo not shown) | -62.9%
c1cn(CCCNc2ncnc3nc[nH]c23)cn1 | 8.93%
Cn1c(=O)c2c(ncn2CC(=O)OCC(=O)NC(c2ccccc2)c2ccccc2)n(C)c1=O | -2.22%
COc1ccccc1NS(=O)(=O)c1cc(NC(=O)c2[nH]c(C)c(C(C)=O)c2C)ccc1N1CCOCC1 | 0.128%
CC(C)(C)C(=O)N1CCN(c2ccc([N+](=O)[O-])c(NCC3CCCO3)c2)CC1 (stereo not shown) | -20.8%
CCOc1cc(NC(=O)CC(C)C)c(OCC)cc1NC(=O)CCn1nnc2ccccc21 | 10.1%
O=C(NCCc1ccco1)C(=O)NCC1OCCCN1S(=O)(=O)c1cc(F)ccc1F (stereo not shown) | -8.36%
CCN1CCN(S(=O)(=O)c2ccc(Cl)c(C(=O)N(C)Cc3cccs3)c2)CC1 | -14.6%
CCOC(=O)C1=C(COc2ccccc2)NC(=O)NC1c1ccc2ccccc2c1 (stereo not shown) | -12.3%
Cc1cc(C)nc(NC(=O)Cc2ccc([N+](=O)[O-])cc2)c1 | -67.9%
COc1cccc(NC(=O)NC2CCN(Cc3nnnn3Cc3ccc4c(c3)OCO4)CC2)c1 | -23.3%
Cc1ccc(C)c(NC(=O)[C@@H]2CCCN2S(=O)(=O)c2ccccc2F)c1 | 10.9%
N#Cc1ccc(C23CC4(C2)[C@H](CN(CC2CCCCC2)[C@@H]4c2ccccc2)C3c2ccccc2)cc1 (stereo partly shown) | -13.6%
CCN(CC(=O)Nc1ccccc1OC)C(=O)CSCc1ccc(C)cc1 | -2.36%
O=C(/C=C/c1cccc([N+](=O)[O-])c1)NCCSCc1cccc(Cl)c1 | -18.9%
O=C(COc1ccccc1Br)N1CCN(C(=O)c2cccs2)CC1 | -32.2%
Cc1ccc(-n2nnnc2SCC(=O)c2c(N)n(CC(C)C)c(=O)n(C)c2=O)cc1 | -69.1%
COc1ccccc1-c1c(C)nn2c(N3CCN(c4ccccc4OC)CC3)cc(C)nc12 | 3.75%
CCOC(=O)C1CCCN(C(=O)c2cc(-c3ccccc3)nc3ccccc23)C1 (stereo not shown) | -9.9%
CC(=O)NN1C(=O)c2ccccc2NC1c1ccc([N+](=O)[O-])o1 (stereo not shown) | 8.22%
NS(=O)(=O)c1ccc(CNC(=O)CCC2CCCCC2)cc1 | -2.5%
